According to the supplement of paper PMC10849652:
Of roughly 7,900 targets only a part is listed; those with a hit were picked by preference. About 0.6% of all pairs of compound and target were hits.

Columns and labels:
Assay in all cases: log2 fold change, soluble protein after heating vs DMSO (PISA); higher = thermal stabilisation; K562 cells, 10 uM, 30 min; active = over 0.2 and 3.5 SD of the protein, either way, in both replicates (recomputed)
[1] = compound: COC1=CC=C(C=C1)CN2C=CC3=C2C=C(C=C3)C(=O)NO
Procedure, shortened: (§1)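 K562 cells at 2×10^6 cells/mL were treated for 30 min with 10 μM compound, and aliquots were heated for 3 min over 48°C-58°C before pooling. Extraction used PBS with 0.5% NP-40 at 4°C, and soluble protein was the supernatant after 21,000xg for 90 min, measured by TMTpro 16plex LC-MS/MS with channel sums equalised. Thermal stability values, relative to control samples and from duplicates, are log2 fold changes.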

[2] = compound: CON(C)C(=O)N1N=C(c2cc(F)ccc2F)S[C@@]1(CCCN)c1ccccc1 [filanesib]
Procedure, shortened: as §1

[3] = compound: CO[C@H]1C[C@@H]2CC[C@@H](C)[C@@](O)(O2)C(=O)C(=O)N2CCCC[C@H]2C(=O)O[C@H]([C@H](C)C[C@@H]2CC[C@H](n3cnnn3)[C@H](OC)C2)CC(=O)[C@H](C)/C=C(\C)[C@@H](O)[C@@H](OC)C(=O)[C@H](C)C[C@H](C)/C=C/C=C/C=C/1C [zotarolimus]
Procedure, shortened: as §1

[4] = compound: COc1cc(C(=O)O)ccc1NC(=O)[C@@H]1N[C@@H](CC(C)(C)C)[C@](C#N)(c2ccc(Cl)cc2F)[C@H]1c1cccc(Cl)c1F [idasanutlin]
Procedure, shortened: as §1

[5] = compound: COc1cc(Nc2ncc3c(n2)-c2ccc(Cl)cc2C(c2c(F)cccc2OC)=NC3)ccc1C(=O)O [alisertib]
Procedure, shortened: as §1

[6] = compound: COc1cc2nc(-c3cc(F)ccc3O)nc(N[C@@H]3CNC[C@H]3C(C)(C)O)c2cc1OC
Procedure, shortened: as §1

[7] = compound: COc1cc2ncnc(Nc3ccc(F)c(Cl)c3)c2cc1OCCCN1CCOCC1 [gefitinib]
Procedure, shortened: as §1

[8] = compound: COc1cccc2cc(-c3nc([C@H]4CC[C@H](C(=O)O)CC4)n4ncnc(N)c34)[nH]c12
Procedure, shortened: as §1

[9] = compound: CS(=O)(=O)CCNCc1ccc(-c2ccc3ncnc(Nc4ccc(OCc5cccc(F)c5)c(Cl)c4)c3c2)o1 [lapatinib]
Procedure, shortened: as §1

[10] = compound: CS(=O)(=O)N1CCN(Cc2cc3nc(-c4cccc5[nH]ncc45)nc(N4CCOCC4)c3s2)CC1 [pictilisib]
Procedure, shortened: as §1

[11] = compound: CS(=O)(=O)c1ccc(-c2cnc(N)c(C(=O)Nc3ccccc3)n2)cc1
Procedure, shortened: as §1

[12] = compound: C[C@@H](Oc1cc(-c2cnn(C3CCNCC3)c2)cnc1N)c1c(Cl)ccc(F)c1Cl [crizotinib]
Procedure, shortened: as §1

[13] = compound: C[C@@H]1COCCN1C2=NC(=NC(=C2)C3(CC3)S(=O)(=O)C)C4=C5C=CNC5=CC=C4
Procedure, shortened: as §1

[14] = compound: C[C@H](C1=CC=C(C=C1)C(=O)NC2=C3C=CNC3=NC=C2)N
Procedure, shortened: as §1

[15] = compound: C[C@H](Nc1ncnc2nc[nH]c12)c1cc2cccc(Cl)c2c(=O)n1-c1ccccc1 [duvelisib]
Procedure, shortened: as §1

[16] = compound: Cc1cc(Nc2cc(CN3CCOCC3)c3nc(C)c(Cc4ccc(Cl)cc4F)n3n2)n[nH]1 [gandotinib]
Procedure, shortened: as §1

[17] = compound: Cc1cc(Nc2cc(N3CCN(C)CC3)nc(Sc3ccc(NC(=O)C4CC4)cc3)n2)n[nH]1 [tozasertib]
Procedure, shortened: as §1

[18] = compound: Cc1cc(SCc2sc(-c3ccc(C(F)(F)F)cc3)nc2C)ccc1OCC(=O)O
Procedure, shortened: as §1

[19] = compound: Cc1ccc(-n2nc(C(C)(C)C)cc2NC(=O)Nc2ccc(OCCN3CCOCC3)c3ccccc23)cc1 [doramapimod]
Procedure, shortened: as §1

[20] = compound: Cc1ccc(C(=O)N(CCCN)[C@@H](c2nc3cc(Cl)ccc3c(=O)n2Cc2ccccc2)C(C)C)cc1 [ispinesib]
Procedure, shortened: as §1

Measured: log2 fold change

FUCA2 (UniProt Q9BTY2)
inactive: [1] -0.094 | [2] 0.002 | [3] -0.019 | [4] 0.177 | [5] -0.044 | [6] 0.011 | [7] -0.013 | [8] 0.045 | [9] 0.025 | [10] 0.011 | [11] 0.021 | [12] -0.002 | [13] 0.017 | [14] -0.05 | [15] 0.007 | [16] 0.041 | [17] -0.008 | [18] 0.014 | [19] 0.058 | [20] -0.001

HIKESHI (UniProt Q53FT3)
inactive: [1] -0.051 | [2] -0.063 | [3] 0.026 | [4] -0.05 | [5] -0.076 | [6] 0.067 | [7] 0.011 | [8] 0.009 | [9] -0.021 | [10] -0.004 | [11] -0.007 | [12] 0.067 | [13] 0.182 | [14] -0.023 | [15] 0.101 | [16] -0.033 | [17] 0.023 | [18] -0.021 | [19] -0.013 | [20] 0.192

HDGFL2 (UniProt Q7Z4V5)
UniProt Q7Z4V5, sequence (Q7Z4V5 whole entry, looked up): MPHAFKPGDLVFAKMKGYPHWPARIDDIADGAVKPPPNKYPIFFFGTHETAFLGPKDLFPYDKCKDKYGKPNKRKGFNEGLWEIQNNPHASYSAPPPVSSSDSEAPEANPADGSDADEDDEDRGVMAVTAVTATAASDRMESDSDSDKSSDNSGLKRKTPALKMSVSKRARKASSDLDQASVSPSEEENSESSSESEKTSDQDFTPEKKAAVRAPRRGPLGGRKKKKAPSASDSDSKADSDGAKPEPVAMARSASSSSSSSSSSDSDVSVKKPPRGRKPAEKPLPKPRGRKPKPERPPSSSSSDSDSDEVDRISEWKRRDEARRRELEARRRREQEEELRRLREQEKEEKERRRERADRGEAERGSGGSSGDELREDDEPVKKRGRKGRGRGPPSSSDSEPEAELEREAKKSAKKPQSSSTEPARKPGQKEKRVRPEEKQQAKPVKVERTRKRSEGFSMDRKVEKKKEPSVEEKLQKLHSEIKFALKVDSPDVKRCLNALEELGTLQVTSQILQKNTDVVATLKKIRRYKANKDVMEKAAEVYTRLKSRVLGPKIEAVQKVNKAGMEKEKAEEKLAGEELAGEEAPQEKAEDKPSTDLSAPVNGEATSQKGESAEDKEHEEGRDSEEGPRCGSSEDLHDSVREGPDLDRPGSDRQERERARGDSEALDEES
inactive: [1] 0.032 | [2] 0.056 | [3] -0.025 | [4] 0.012 | [5] -0.051 | [6] -0.013 | [7] 0.025 | [8] 0.04 | [9] -0.019 | [10] -0.004 | [11] 0.086 | [12] -0.007 | [13] -0.052 | [14] -0.04 | [15] -0.047 | [16] 0.005 | [17] -0.004 | [18] -0.061 | [19] -0.045 | [20] 0.019

FKBP3 (UniProt Q00688)
UniProt Q00688, sequence (Q00688 whole entry, looked up): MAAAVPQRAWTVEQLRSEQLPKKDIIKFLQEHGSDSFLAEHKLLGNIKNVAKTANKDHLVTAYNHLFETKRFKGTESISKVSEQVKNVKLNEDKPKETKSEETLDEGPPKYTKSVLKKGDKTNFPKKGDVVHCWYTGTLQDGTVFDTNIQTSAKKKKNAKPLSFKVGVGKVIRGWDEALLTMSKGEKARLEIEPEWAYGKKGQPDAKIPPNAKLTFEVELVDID
active: [3] 0.354
inactive: [1] 0.219 | [2] -0.04 | [4] -0.015 | [5] -0.052 | [6] 0.047 | [7] -0.023 | [8] 0 | [9] -0.029 | [10] 0.004 | [11] -0.02 | [12] 0.017 | [13] 0.074 | [14] -0.076 | [15] 0.016 | [16] -0.024 | [17] 0.004 | [18] -0.006 | [19] 0 | [20] 0.019

HNRNPC isoform 2 (UniProt P07910)
UniProt P07910, sequence (P07910 whole entry, looked up): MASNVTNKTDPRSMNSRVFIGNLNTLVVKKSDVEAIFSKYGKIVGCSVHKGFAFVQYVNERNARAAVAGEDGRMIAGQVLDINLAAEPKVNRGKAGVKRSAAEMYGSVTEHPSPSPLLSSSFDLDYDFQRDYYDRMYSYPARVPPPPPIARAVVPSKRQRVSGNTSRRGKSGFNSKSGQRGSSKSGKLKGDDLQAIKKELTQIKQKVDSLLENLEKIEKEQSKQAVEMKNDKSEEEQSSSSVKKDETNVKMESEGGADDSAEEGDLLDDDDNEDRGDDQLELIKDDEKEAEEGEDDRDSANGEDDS
inactive: [1] 0.009 | [2] 0.39 | [3] -0.024 | [4] 0.796 | [5] -0.052 | [6] -0.041 | [7] 0.002 | [8] -0.065 | [9] -0.026 | [10] 0.065 | [11] -0.176 | [12] -0.061 | [13] -0.239 | [14] 0.532 | [15] -0.076 | [16] 0.197 | [17] 0.05 | [18] 0.125 | [19] 0.088 | [20] -0.35

FNTA (UniProt P49354)
inactive: [1] 0.162 | [2] 0.069 | [3] 0.019 | [4] -0.062 | [5] -0.074 | [6] -0.01 | [7] 0.056 | [8] 0.044 | [9] 0.04 | [10] -0.005 | [11] 0.073 | [12] 0.069 | [13] 0.077 | [14] -0.005 | [15] 0.014 | [16] 0.057 | [17] -0.017 | [18] -0.014 | [19] -0.043 | [20] 0.06

GSTM4 (UniProt Q03013)
inactive: [1] 0.027 | [2] 0.103 | [3] 0.084 | [4] 0.031 | [5] 0.061 | [6] 0.084 | [7] -0.056 | [8] 0.068 | [9] 0.031 | [10] 0.022 | [11] -0.181 | [12] -0.006 | [13] 0.004 | [14] 0.054 | [15] 0.101 | [16] -0.028 | [17] -0.068 | [18] 0.035 | [19] -0.037 | [20] -0.012

FBXO3 (UniProt Q9UK99)
UniProt Q9UK99, sequence (Q9UK99 whole entry, looked up): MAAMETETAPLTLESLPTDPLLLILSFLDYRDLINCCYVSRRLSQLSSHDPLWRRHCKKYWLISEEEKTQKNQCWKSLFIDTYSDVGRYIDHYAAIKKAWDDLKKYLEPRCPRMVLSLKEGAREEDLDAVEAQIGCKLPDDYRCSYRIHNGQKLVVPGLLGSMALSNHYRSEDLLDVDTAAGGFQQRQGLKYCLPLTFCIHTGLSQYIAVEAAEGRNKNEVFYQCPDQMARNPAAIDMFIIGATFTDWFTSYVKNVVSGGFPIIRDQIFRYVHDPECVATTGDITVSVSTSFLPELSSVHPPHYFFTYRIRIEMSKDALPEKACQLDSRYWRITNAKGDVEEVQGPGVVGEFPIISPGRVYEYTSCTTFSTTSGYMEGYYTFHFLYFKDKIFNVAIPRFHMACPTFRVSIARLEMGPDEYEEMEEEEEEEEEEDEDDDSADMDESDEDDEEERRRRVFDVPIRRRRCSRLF
inactive: [1] 0.011 | [2] -0.053 | [3] -0.022 | [4] 0.032 | [5] -0.071 | [6] -0.013 | [7] 0.011 | [8] 0.025 | [9] 0.028 | [10] -0.023 | [11] 0.055 | [12] 0.005 | [13] -0.095 | [14] 0.008 | [15] -0.025 | [16] -0.112 | [17] -0.046 | [18] -0.025 | [19] -0.003 | [20] 0.082

FDXR isoform 7 (UniProt P22570)
inactive: [1] -0.005 | [2] -0.122 | [3] 0.021 | [4] -0.179 | [5] -0.019 | [6] 0.06 | [7] 0.048 | [8] 0.074 | [9] -0.057 | [10] 0.201 | [11] 0.038 | [12] -0.036 | [13] 0.117 | [14] -0.01 | [15] 0.11 | [16] -0.064 | [17] -0.105 | [18] 0.023 | [19] -0.013 | [20] -0.138

FRA10AC1 isoform 3 (UniProt Q70Z53)
UniProt Q70Z53, sequence (Q70Z53 whole entry, looked up): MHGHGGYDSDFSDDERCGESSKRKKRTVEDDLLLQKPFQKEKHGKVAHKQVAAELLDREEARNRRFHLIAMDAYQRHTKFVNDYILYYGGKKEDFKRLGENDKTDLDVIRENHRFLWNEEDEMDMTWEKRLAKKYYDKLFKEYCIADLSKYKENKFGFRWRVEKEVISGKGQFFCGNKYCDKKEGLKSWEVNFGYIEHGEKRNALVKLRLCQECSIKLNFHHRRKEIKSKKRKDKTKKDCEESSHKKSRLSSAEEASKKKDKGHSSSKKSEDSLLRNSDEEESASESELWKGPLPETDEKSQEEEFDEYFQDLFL
inactive: [1] -0.022 | [2] 0.179 | [3] -0.049 | [4] -0.319 | [5] -0.033 | [6] 0.068 | [7] 0 | [8] -0.005 | [9] -0.064 | [10] -0.11 | [11] -0.082 | [12] 0.201 | [13] 0.059 | [14] 0.029 | [15] 0.07 | [16] 0.189 | [17] -0.123 | [18] -0.116 | [19] -0.044

GDPD1 (UniProt Q8N9F7)
UniProt Q8N9F7, sequence (Q8N9F7 whole entry, looked up): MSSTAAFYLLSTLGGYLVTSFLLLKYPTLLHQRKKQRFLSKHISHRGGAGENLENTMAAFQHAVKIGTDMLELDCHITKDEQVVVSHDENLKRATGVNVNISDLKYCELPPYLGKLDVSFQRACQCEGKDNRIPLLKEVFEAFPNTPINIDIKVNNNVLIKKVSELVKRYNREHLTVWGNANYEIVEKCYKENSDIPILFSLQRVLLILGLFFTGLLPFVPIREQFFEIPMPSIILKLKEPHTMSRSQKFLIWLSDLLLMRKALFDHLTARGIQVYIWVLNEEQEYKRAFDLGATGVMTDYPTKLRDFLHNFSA
active: [1] 0.353 | [20] 0.353
inactive: [2] 0.056 | [3] 0.13 | [4] 0.156 | [5] -0.068 | [6] 0.208 | [7] 0.067 | [8] 0.021 | [9] 0.04 | [10] 0.085 | [11] 0.086 | [12] 0.035 | [13] 0.074 | [14] -0.057 | [15] 0.023 | [16] 0.012 | [17] 0.043 | [18] -0.033 | [19] 0.078

IFT74 (UniProt Q96LB3)
UniProt Q96LB3, sequence (Q96LB3 whole entry, looked up): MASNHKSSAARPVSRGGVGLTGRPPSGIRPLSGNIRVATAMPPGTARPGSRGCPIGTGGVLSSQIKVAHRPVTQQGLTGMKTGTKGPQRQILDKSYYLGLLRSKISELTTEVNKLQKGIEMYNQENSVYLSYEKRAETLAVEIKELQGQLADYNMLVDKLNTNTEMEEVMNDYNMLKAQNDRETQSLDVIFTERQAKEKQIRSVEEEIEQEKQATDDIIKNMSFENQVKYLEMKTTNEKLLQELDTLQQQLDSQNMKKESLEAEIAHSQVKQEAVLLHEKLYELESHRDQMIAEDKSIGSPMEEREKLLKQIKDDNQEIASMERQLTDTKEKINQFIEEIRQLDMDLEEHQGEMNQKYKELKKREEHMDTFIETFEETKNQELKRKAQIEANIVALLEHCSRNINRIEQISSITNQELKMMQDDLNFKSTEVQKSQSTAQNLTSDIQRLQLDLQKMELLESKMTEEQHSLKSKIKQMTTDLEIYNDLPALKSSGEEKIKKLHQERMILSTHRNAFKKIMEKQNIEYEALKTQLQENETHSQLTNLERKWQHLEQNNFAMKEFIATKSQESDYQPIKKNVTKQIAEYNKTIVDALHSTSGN
inactive: [1] 0.083 | [2] -0.014 | [3] 0.019 | [4] -0.058 | [5] -0.102 | [6] 0.339 | [7] 0.035 | [8] 0.024 | [9] -0.025 | [10] 0.052 | [11] 0.21 | [12] -0.04 | [13] 0.014 | [14] 0.088 | [15] 0.068 | [16] -0.02 | [17] -0.136 | [18] -0.094 | [19] 0.095 | [20] -0.133

GALNT1 (UniProt Q10472)
UniProt Q10472, sequence (Q10472 whole entry, looked up): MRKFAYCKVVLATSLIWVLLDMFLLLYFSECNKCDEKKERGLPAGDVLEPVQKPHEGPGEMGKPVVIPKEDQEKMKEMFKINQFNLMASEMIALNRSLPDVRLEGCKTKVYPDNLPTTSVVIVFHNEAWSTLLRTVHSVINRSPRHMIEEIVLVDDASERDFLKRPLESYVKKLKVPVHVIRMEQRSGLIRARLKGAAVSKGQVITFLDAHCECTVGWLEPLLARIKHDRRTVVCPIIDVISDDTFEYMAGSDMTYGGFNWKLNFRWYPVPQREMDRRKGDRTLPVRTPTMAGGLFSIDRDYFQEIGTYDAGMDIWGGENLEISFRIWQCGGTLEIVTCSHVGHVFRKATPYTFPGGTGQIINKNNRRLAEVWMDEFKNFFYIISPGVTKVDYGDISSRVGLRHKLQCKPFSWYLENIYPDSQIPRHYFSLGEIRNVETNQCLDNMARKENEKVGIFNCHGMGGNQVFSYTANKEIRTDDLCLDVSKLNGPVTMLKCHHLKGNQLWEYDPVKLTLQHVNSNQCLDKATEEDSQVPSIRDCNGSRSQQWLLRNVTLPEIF
inactive: [1] 0.224 | [2] 0.058 | [3] 0.005 | [4] -0.033 | [5] 0.047 | [6] 0.044 | [7] 0.066 | [8] 0.034 | [9] 0 | [10] 0.023 | [11] 0.014 | [12] -0.012 | [13] 0.019 | [14] -0.013 | [15] 0.046 | [16] 0.012 | [17] -0.043 | [18] 0.004 | [19] 0.026 | [20] 0.048

HDAC6 (UniProt Q9UBN7)
UniProt Q9UBN7, sequence (Q9UBN7 whole entry, looked up): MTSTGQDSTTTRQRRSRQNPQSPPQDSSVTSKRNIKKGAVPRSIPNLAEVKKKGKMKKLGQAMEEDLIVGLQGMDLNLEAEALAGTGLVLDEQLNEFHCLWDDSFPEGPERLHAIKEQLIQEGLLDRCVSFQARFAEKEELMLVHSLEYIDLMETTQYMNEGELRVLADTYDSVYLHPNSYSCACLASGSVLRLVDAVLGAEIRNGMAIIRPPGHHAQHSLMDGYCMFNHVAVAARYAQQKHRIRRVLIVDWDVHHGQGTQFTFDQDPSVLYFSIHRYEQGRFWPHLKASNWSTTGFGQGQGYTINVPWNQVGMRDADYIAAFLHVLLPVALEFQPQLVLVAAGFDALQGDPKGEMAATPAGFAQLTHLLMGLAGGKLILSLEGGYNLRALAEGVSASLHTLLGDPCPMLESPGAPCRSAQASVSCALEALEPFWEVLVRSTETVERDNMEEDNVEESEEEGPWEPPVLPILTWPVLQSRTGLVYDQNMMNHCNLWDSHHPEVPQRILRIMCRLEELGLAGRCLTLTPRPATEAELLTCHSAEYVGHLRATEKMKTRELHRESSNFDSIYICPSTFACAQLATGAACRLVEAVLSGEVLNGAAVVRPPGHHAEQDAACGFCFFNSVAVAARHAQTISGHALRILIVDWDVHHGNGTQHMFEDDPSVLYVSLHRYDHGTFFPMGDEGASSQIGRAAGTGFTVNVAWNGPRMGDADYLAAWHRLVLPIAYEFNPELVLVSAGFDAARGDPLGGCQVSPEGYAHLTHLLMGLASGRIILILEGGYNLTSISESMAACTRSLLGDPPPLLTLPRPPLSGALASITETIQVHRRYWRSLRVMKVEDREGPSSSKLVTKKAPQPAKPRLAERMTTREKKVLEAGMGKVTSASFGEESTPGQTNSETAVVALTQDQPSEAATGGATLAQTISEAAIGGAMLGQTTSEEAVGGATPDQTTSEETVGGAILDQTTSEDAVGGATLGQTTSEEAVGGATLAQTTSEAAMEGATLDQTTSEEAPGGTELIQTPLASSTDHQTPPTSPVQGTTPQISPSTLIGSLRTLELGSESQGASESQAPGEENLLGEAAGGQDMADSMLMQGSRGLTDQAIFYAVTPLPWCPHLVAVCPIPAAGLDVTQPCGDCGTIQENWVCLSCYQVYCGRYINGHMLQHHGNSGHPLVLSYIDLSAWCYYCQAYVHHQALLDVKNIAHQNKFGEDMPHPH
inactive: [2] 0.006 | [3] 0.008 | [4] -0.055 | [5] -0.097 | [6] 0.028 | [7] 0.043 | [8] -0.027 | [9] 0.016 | [10] 0.062 | [11] -0.019 | [12] -0.057 | [13] -0.007 | [14] 0.066 | [15] 0.045 | [16] 0.079 | [17] -0.091 | [18] 0.062 | [19] 0.015 | [20] -0.027
active: [1] 0.676

GTF2A1 (UniProt P52655)
inactive: [1] -0.102 | [2] 0.031 | [3] 0 | [4] 0.012 | [5] -0.126 | [6] -0.069 | [7] 0.111 | [8] 0.043 | [9] 0.006 | [10] 0.012 | [11] 0.061 | [12] 0.074 | [13] 0.061 | [14] -0.065 | [15] 0.082 | [16] 0.07 | [17] -0.027 | [18] -0.066 | [19] -0.107 | [20] 0.24

GTF2A2 (UniProt P52657)
UniProt P52657, sequence (P52657 whole entry, looked up): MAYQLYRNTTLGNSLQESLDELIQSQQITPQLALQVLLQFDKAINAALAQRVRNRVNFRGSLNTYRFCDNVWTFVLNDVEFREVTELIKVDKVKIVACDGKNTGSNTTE
inactive: [1] -0.067 | [2] -0.043 | [3] -0.006 | [4] -0.036 | [5] 0.018 | [6] 0.044 | [7] -0.028 | [8] 0.032 | [9] -0.042 | [10] 0.041 | [11] 0.022 | [12] 0.11 | [13] 0.102 | [14] 0.015 | [15] 0.067 | [16] -0.005 | [17] 0.031 | [18] -0.076 | [19] -0.034 | [20] 0.023
